From PubChem
HEK cytotox: Cytotoxic Profiling in HEK 293 Cell Line of Diverse Libraries Using Quantitative High-Throughput Screening; HEK 293 viability, ATP luminescence (CellTiter-Glo), 48-72 h; Potency, µM (top dose mostly 115 µM), actives largely listed as inhibitors; hit rate 6.6% among 94,000; also: nearly all actives have a fitted effect of over 60% in size
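Pintool-delivered compounds were incubated with HEK 293 cells (250 cells/well) at 37 degree Celsius for 48 or 72 hr. ATP-dependent luminescence (CellTiter-Glo) then reported remaining viable cells.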
GPT2 inh: Primary qHTS assay for inhibitors of Glutamate pyruvate transaminase 2 (GPT2) | Potency, µM (doses to about 57.7 µM), hits mostly inhibitors | hit rate 0.25% among 100,000 | Recombinant GPT2, coupled pyruvate oxidase/HRP Amplex Red fluorescence; also: nearly all actives have a fitted effect of over 60% in size
Target sequence (Q8TD30 whole entry, looked up): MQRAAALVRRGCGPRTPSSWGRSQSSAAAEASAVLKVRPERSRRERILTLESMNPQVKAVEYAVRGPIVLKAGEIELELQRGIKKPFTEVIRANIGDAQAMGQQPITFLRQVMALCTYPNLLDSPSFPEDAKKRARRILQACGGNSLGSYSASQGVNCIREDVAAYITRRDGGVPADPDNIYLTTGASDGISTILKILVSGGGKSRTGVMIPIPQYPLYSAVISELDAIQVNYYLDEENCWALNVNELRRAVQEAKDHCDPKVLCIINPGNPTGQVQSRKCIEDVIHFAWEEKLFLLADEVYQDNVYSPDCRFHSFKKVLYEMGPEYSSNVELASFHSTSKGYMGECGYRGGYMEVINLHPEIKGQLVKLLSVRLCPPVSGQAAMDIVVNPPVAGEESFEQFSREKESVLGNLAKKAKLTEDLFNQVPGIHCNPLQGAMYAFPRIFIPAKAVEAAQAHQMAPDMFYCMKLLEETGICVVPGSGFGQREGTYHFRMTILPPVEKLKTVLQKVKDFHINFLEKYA
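GPT2 10ng/uL, a-KG 250uM, L-Ala 2mM, HEPES pH7.5 + 0.0001% Tween; 30 min RT. Then Amplex mix (PO/HRP/ThPP), 30 min RT dark, fluorescence. AOA 50uM used as positive control.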
hNpr1 antagonist: Natriuretic polypeptide receptor (hNpr1) antagonism - Primary qHTS; HEK293 hNpr1 GloSensor cGMP, ANP-stimulated luminescence; Potency, µM (titrated, usually from 46.3 µM), usual class: inhibitors; hit rate 1.6% among 76,000; calls by dose curve; also: nearly all actives have a fitted effect of over 60% in size
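Compound pre-incubated 30 min at room temperature on GloSensor-loaded HEK293 cells stably carrying hNpr1 and the pGS-40F cGMP biosensor. Stimulation uses hNppA at 0.1 nM final; luminescence is taken at baseline and 20 min post-agonist.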
Luciferase inh: Firefly luciferase inhibition profiling of diverse chemical library using quantitative high-throughput screening; Luciferin 4-monooxygenase (Photinus pyralis), P08659; AID 1347043, 2019; hit rate 2.5% among 76,000; Potency, µM (titrated, usually from 115 µM), usual class: inhibitors; purified P. pyralis luciferase, luminescence, biochemical; also: nearly all actives have a fitted effect of over 65% in size
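FLuc 10nM, D-luciferin 10uM, ATP 10uM, Mg acetate 10mM, Tris acetate pH 7.5, Tween/BSA; cpd qHTS; enzyme added last; CCD luminescence.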
3T3 cytotox: Cytotoxic Profiling in NIH 3T3 Cell Line of Diverse Libraries Using Quantitative High-Throughput Screening | NIH 3T3 viability, CellTiter-Glo ATP luminescence, 48-72 h | Potency, µM (titrated, usually from 96.7 µM), hits mostly inhibitors | hit rate 4.3% among 94,000 | AID 1345082, 2018; also: nearly all actives have a fitted effect of over 55% in size
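First NIH 3T3 cells are plated at 400 cells/well; next compound is pinned in; then plates incubate 48 or 72 hr at 37 °C; finally CellTiter-Glo is added and luminescence read after 10 min.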
Hits are given with their value; 0 = inactive; ? = inconclusive; - = no result shown; ! = repeats disagree. Shown are actives, neighbours in structure and some others; about 10% of the full set was active somewhere. Unless noted, calls follow the shape of the dose curve; as a rule, active = well fitted curve in the direction sought with a large enough effect; inconclusive = small, poorly fitted or top-dose-only effect, or another doubt; inactive = no such curve, though single readings can be large; an effect the other way counts as inactive or inconclusive.

SMILES	HEK cytotox	GPT2 inh	hNpr1 antagonist	Luciferase inh	3T3 cytotox
O=C(NCc1ccccc1)c1ccc2c(c1)n(Cc1ccc(F)cc1)c(=O)c1ccnn12	28µM	0	0	0	32µM
Cc1ccc(C(=O)NCCn2ccn3nc(-c4ccc(C)cc4C)cc3c2=O)cc1	0	0	0	?	0
O=C(C1CC1)N1CCC(C(=O)N2CCC(c3ccccc3)CC2)CC1	0	0	-	-	?
Cc1nnc(-c2cc(-c3cnn(C)c3)ccn2)n1-c1ccccc1	?	0	0	0	89µM
CC(=O)NCCNC[C@@H]1C=C(C)[C@H](Cc2nnc(-c3ccccc3)o2)C[C@H]1C(C)C	56µM	0	0	0	89µM
O=C(NCc1ccccc1F)C1CCCCN1Cc1ccc(-c2cccs2)cc1 (centres undefined)	?	0	-	-	?
CC(C)N1CC[C@H](c2nc3ccc(C#N)cc3[nH]2)C1	0	0	0	40µM	0
O=C(Nc1cccc(C(F)(F)F)c1)c1nc2c(o1)CCN(Cc1cccc(F)c1)CC2	50µM	0	?	?	?
Cc1noc2c(NC3CCC(O)CC3)cc(-c3cccnc3)nc12 (centres undefined)	0	0	0	0	25µM
COc1ncc(-c2cnc3[nH]cc(CC(=O)N4CCOCC4)c3c2)cn1	0	0	0	0	79.4µM
Cc1ccc(NC(=O)c2ccc3c(c2)N(C)C2CCCCN2C3=O)cc1 (centres undefined)	?	0	0	40µM	0
COc1ccc(CC(=O)N2CCC(c3n[nH]c(=O)n3-c3ccc(C)cc3)CC2)cc1	0	0	0	0	32µM
Cc1cc(C)cc(-c2ccc(CN3CCCC3C(=O)NCC3CC3)cc2)c1 (centres undefined)	40µM	0	-	-	40µM
O=C(Cc1c[nH]c2ncc(-c3ccc(Oc4ccccc4)cc3)cc12)NCc1cccnc1	40µM	0	?	0	?
C=CCOC(=O)C1=C(C)N=C2SC=C(CC(=O)NCC(C)C)N2C1c1ccccc1Cl (centres undefined)	?	0	?	0	0
COc1ccc(-c2[nH]nc3ncc(C(=O)N4C[C@@H](C)O[C@@H](C)C4)nc23)c(C)c1	?	0	0	0	?
Nc1ncnc2c1ncn2[C@@H]1O[C@H](COP(=O)(O)CP(=O)(O)OP(=O)(O)O)[C@@H](O)[C@H]1O	-	0	-	-	-
COc1ccc(-c2cc(N3CCCC(NC(=O)CCc4ccccc4OC)C3)n[nH]2)cc1 (centres undefined)	40µM	0	0	0	?
COc1ccc(N2CCN(c3nc(C(=O)NCC4CCCCC4)cs3)CC2)cc1	0	0	0	0	0
COCCN1Cc2ccc(NCc3ccccc3)nc2C(C)(C(=O)Nc2ccccc2)C1 (centres undefined)	50µM	0	0	0	?
CCNC(=O)[C@@H]1C[C@H](NC(=O)c2ccc[nH]2)CN1C(=O)Cc1cc(C)no1	0	0	0	0	0
CCC(C)NC(=O)c1cc(-c2cccc(OC)c2)nc2c1cnn2C (centres undefined)	100µM!	-	-	-	?
CCC(=O)N1CCN(c2nc3c(s2)CC(C(=O)Nc2ccc(F)cc2)CC3)CC1 (centres undefined)	12.6µM	0	?	0	31.6µM
O=C(O)CCn1ncc2cc(OCC3CCN(C(=O)Oc4ccccc4)CC3)ccc21	0	0	-	0	28µM
COc1cccc(CNC(=O)C2CCN(C(=O)c3ncn4c3COC(c3ccccc3)C4)CC2)c1 (centres undefined)	0	0	0	22.4µM	0
SMILES	HEK cytotox	GPT2 inh	hNpr1 antagonist	Luciferase inh	3T3 cytotox
COCC1CN(C(C)=O)CC12CCN(C(=O)CCCc1ccccc1)CC2 (centres undefined)	0	0	0	0	0
Cc1ccc(CC(=O)N2CCC(c3n[nH]c(=O)n3-c3ccc(C)cc3)CC2)cc1	0	0	0	0	?
COC(=O)[C@@H]1Cc2ncn(C(C)C)c2CN1S(=O)(=O)c1cccc2c(N(C)C)cccc12	0	0	0	0	?
Cc1noc(C)c1-c1cc2cc(C(C)C)oc2c(N2CCN(C)CC2)n1	?	0	0	0	?
CC1=C[C@@H](CN2CCN(c3ccccc3)CC2)[C@H](C(C)C)C[C@H]1Cc1nnc(-c2cncn2C)o1	35.5µM	0	0	0	?
Cc1ccc(-c2cc3c(ccn3Cc3cccnc3)c(C3=CCOCC3)n2)cn1	45µM	0	0	0	?
CC(C)CNC(=O)CN1CCOc2c(O)cc(-c3cccc(Cl)c3)cc2C1	?	0	0	0	?
CCn1ccnc1CN1CCCC1C(=O)Nc1ccc(-c2cccc(F)c2)cc1 (centres undefined)	35.5µM	0	0	0	?
C[C@@]1(O)[C@H](O)[C@@H](CO)O[C@H]1n1cnc2c(=O)[nH]c(N)nc21	-	0	-	-	-
COc1ccc(C(=O)N2CCC(c3n[nH]c(=O)n3-c3ccccc3)CC2)cc1OC	0	0	0	0	0
O=C(NCc1ccccc1F)c1noc(-c2ccc3c(c2)OCO3)n1	0	0	0	32µM	?
O[C@H]1[C@H](NCc2ccccn2)[C@H]2CO[C@H](O2)[C@@H]1N1CCC(Cc2ccccc2)CC1	?	0	0	0	?
COc1cccc(-c2cc(C(=O)N3CCCCC3)c3cnn(C)c3n2)c1	0	-	-	-	0
COc1ccc(C(=O)NCCNC(=O)c2ccc(-c3cccc(OC)c3)cc2)cc1	0	-	-	-	0
COc1ccccc1Nc1ccnc(N2CCC(NC(=O)c3ccccc3)CC2)n1	?	0	-	-	0
CCC(C)NC(=O)N1CC(Oc2ccc(-c3nc(C)no3)cc2)C1 (centres undefined)	?	0	0	0	0
CC(=O)Nc1ccc(CN2CC3CCC(C2)N3c2ccc(C(F)(F)F)cc2)cc1	22µM	0	?	0	?
Cc1ccc(CN2C[C@H]3CN(Cc4cccc(OC(F)(F)F)c4)CCN3C2=O)cc1	63µM	0	0	0	45µM
Cc1ccc(NC(=O)N2CCC[C@H]2c2nc(-c3ccc(F)cc3)n[nH]2)cc1C	?	0	-	-	28µM
COC[C@@H]1CN(C(=O)C2=NNC(=O)CC2)C[C@H]1c1ccncc1	0	0	0	0	0
COCC1(CNCC2CCCC2)C[C@@H](O)[C@@H](O)C1 (some centres undefined)	0	0	0	0	0
Cc1ccccc1-c1cc(O)c2c(c1)CN(Cc1nccn1C)CCO2	?	0	0	0	0
OCC1CN(C2CCC2)CC12CCN(Cc1cc(F)ccc1F)CC2 (centres undefined)	40µM	0	0	0	?
